From PubChem BioAssay
Only some compounds are listed: those with a hit (about 21% of all), similar ones and a draw of the others.
HCMV antiviral: qHTS Assay for inhibitors of the human cytomegalovirus (HCMV). 4.5% of 410,000 active. activity change, negative = inhibition, % at 57.5 µM. HFF cells, HCMV-luciferase reporter, 72 h; active compounds read low. AID 1259415, 2018; in the data active means activity change below about -60%; inconclusive means no clear call, values can overlap the other calls; inactive means above about -39%; further: on the % scale 0 is the no-effect control and ±100 the full control effect
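Cell-based, HFFs, 1000 cells/well, 16 h 37C; cpds in DMSO + HCMV-luc, MOI 1 PFU/cell; 72 h 37C; OneGlo luminescence after 5 min RT; norm. to buffer vs Salinomycin 10uM.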
Shiga toxin inh: A qHTS for Small Molecule Inhibitors of Shiga Toxin; Vero cells, Shiga toxin protein synthesis inhibition reporter; inhibition, % at 38.7 µM; 9.2% of 290,000 active; AID 2315, 2010; in the data active means inhibition mostly above about 28%, no sharp cut-off; inactive means mostly below about 43%; further: 0% is about no effect
HCV inhibitor: qHTS Assay for Inhibitors of Hepatitis C Virus (HCV); Huh7.5.1 HCVcc-Cre infection, luciferase reporter, 44 h; Potency, µM (titrated, usually from 41.8 µM), without a hit: at the top dose activity change, negative = inhibition, usual class: inhibitors; 3.4% of 340,000 active; further: potency means the concentration at half of the fitted maximal effect; on the % scale 0 is the no-effect control and ±100 the full control effect
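A cell-based infection assay in which seeded cells (1,000 per well) receive test compound after 4 h, are inoculated with HCVcc-Cre at approximately 0.5 moi, and are incubated 44 h before luminescence detection.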
Pf growth 96h: Primary qHTS for delayed death inhibitors of the malarial parasite plastid, 96 hour incubation; 6.9% of 320,000 active; Potency, µM (series often up to 28.7 µM), without a hit: top-dose activity change, negative = inhibition, usual class: inhibitors; AID 504834, 2011; P. falciparum luciferase reporter growth, 96 h; further: potency means the concentration at half of the fitted maximal effect; on the % scale 0 is the no-effect control and ±100 the full control effect
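96 h incubation, 37 C, 5% CO2, of luciferase-reporter P. falciparum-infected RBCs (2% hematocrit, 0.05% parasitemia final) with test compounds; endpoint luminescence.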
Cycloheximide cs: Cycloheximide Counterscreen for Small Molecule Inhibitors of Shiga Toxin | cell reporter, cycloheximide protein synthesis inhibition counterscreen | max response, % | 12% of 300,000 active; in the data active means max response mostly above about 13%, no sharp cut-off; inactive means mostly below about 14%; further: read at 38.3 µM for the half of the compounds with a filed dose; 0% is about no effect
Pf growth 48h: Primary qHTS for delayed death inhibitors of the malarial parasite plastid, 48 hour incubation | AID 504832, 2011 | P. falciparum luciferase growth in erythrocytes, 48 h | 5.9% of 310,000 active | Potency, µM (series often up to 28.7 µM), for inactives: at the highest dose activity change, negative = inhibition, most hits filed as inhibitors; further: potency means the concentration at half of the fitted maximal effect; on the % scale 0 is the no-effect control and ±100 the full control effect
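Here the parasites carry a stable luciferase gene and grow inside erythrocytes in Albumax-based RPMI medium with compound for one erythrocytic cycle. Activity is scored as loss of luminescent signal.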
* marks the source's active call; other numbers are inactive results; u = inconclusive; x = no result shown; [ ] = another dose, or the depositor's remark. Unless noted, the call rests on the fitted dose curve; in most records, active means well fitted inhibition curve with a large enough effect; inconclusive means small, poorly fitted or top-dose-only effect, or another doubt; inactive means no such curve, though single readings can be large or run the other way.

SMILES	HCMV antiviral	Shiga toxin inh	HCV inhibitor	Pf growth 96h	Cycloheximide cs	Pf growth 48h
Nc1ccccc1NC(=O)NC(=O)c1ccccc1	71.6	x	0.8%	245.2%	41.1*	91.5%
Cc1nc(Nc2cccc(C(C)O)c2)c2nnn(Cc3ccc(F)cc3)c2n1 (stereo unspecified)	u	19.3	u	u	-2.2	12.7%
CCOc1ccccc1CNC(=O)C1CCN(S(=O)(=O)N2CCC(C)CC2)CC1	-15.9	x	x	x	x	x
Clc1cccc(-c2cccc3nccn23)c1Cl	-79.3*	x	x	x	x	x
CCCCOc1ccc(-n2nc(C)cc2C)nn1	-82.4*	54.8*	8.5%	u	28.6*	49.7%
CC(=O)C1CCC2C3CCC4=CC(=O)CCC4(C)C3CCC12C (stereo unspecified)	x	-7.9	x	x	-4.0	x
CCN(C(=O)c1cc2c(Cl)nc3ccc(C)cc3c2s1)c1cc(OC)ccc1OC	-35.5	x	x	x	x	x
CCOc1ccc(S(=O)(=O)NCc2ccccn2)c(C)c1C	-12.9	6.6	-0.3%	10.4µM*	8.3	u
O=C1/C(=C/c2ccncc2)CCc2ccccc21	u	55.6*	2.0%	54.9%	34.3*	u
CN(C)CCN1C(=O)c2ccccc2C1=O	-16.3	x	25.1%	34.6%	x	29.3%
CC(=O)c1cccc(NC(=O)C(CC(C)C)NC(=O)C2CCCCC2)c1 (stereo unspecified)	-33.4	11.9	-0.2%	-3.8%	-0.7	5.86µM*
N#Cc1ccc(-c2nc3c4ccccc4ccn3c2CC2CCCCC2)cc1	43.9	x	x	x	x	x
O=C(NCc1ccc2c(c1)OCO2)Nc1cccc(Cl)c1	34.7	57.5*	-24.3%	2.4%	41.0*	22.0%
O=C(NCc1ccccn1)Nc1ccccc1	-1.0	82.0*	10.7%	-17.4%	42.8*	103.1%
NS(=O)(=O)c1ccc(NC(=O)c2ccc3c(c2)CCN3S(=O)(=O)c2ccccc2)cc1	u	-8.2	31.6µM*	4.4%	-2.4	-21.6%
COc1ccc(-c2noc(N3CCC(C(=O)N(C)c4ccccc4C)CC3)n2)cc1	u	3.8	11.2µM*	u	1.4	u
CCOC(=O)[C@]12CCCC=C1N(Cc1cccc3ccccc13)C(=O)[C@H](CC(=O)NCc1ccc(OC)c(OC)c1)C2	-76.0*	x	x	x	x	x
CCCCCCCNC(=O)C1(CC2CC(c3cccc(Br)c3)=NO2)CCNCC1 (stereo unspecified)	-3.1	32.6*	-6.8%[8.37 µM]	11.7µM*	8.2*	u
Cc1ccc(NS(=O)(=O)c2ccc3c(c2)CC(=O)N3)cc1F	-62.4*	x	17.8%	-27.8%	x	u
Clc1ccccc1Sc1ccc(-c2ccccn2)s1	0.7	38.2	-21.1%	-2.8%	7.9	6.8%
Cc1ccc2c(C)c(C(=O)NCC3CCOCC3)oc2c1C	-15.9	x	x	x	x	x
CCCCOc1ccc(C(=O)Nc2cc(-c3cn4cccnc4n3)ccc2OC)cc1	15.3	x	x	x	x	x
COc1cc(OC)cc(C(=O)Nc2ccc3nc4n(c(=O)c3c2)CCCC4)c1	u	70.1*	u	14.0%	27.2*	u
CCCOc1nc2c(c(=O)n(C)c(=O)n2C)n1CC	x	12.2	x	2.08µM*	-3.2	25.1%
Cc1c(OCC(F)(F)F)ccnc1CSc1nc2ccccc2[nH]1	-8.5	132.0*	u	u	53.5*	u
SMILES	HCMV antiviral	Shiga toxin inh	HCV inhibitor	Pf growth 96h	Cycloheximide cs	Pf growth 48h
COc1ccc2ccccc2c1/C=N/NC(=O)c1nnn(-c2nonc2N)c1C(C)C	1.2	-4.1	-27.8%	u	5.3	u
COCCC(=O)N1CCC(Oc2ccc(C(=O)NCCCC3CCCC3)cc2)CC1	14.4	19.5	u	11.7µM*	12.5*	-16.7%
CCOC(=O)C1(Cc2ccc(Cl)cc2)CCN(Cc2ccon2)CC1	-65.6*	-11.0	1.5%	u	-2.3	-8.7%
Clc1ccc(-c2noc(-c3cccnc3NCc3ccco3)n2)cc1	81.9	x	x	x	x	x
Cc1cc(Nc2ccccc2)n(-c2ccc(C(=O)O)cc2)n1	-7.5	-10.0	19.5%	26.0%	-1.5	-3.0%
O=C(Cc1cccs1)NCc1cccc(F)c1	19.8	40.5*	21.3%	-3.0%	27.5	76.3%
Cn1c(SCC(N)=O)nnc1-c1ccccc1	-1.7	-13.7	u	x	-5.3	3.6%
CN(/N=C/c1ccccc1Cl)c1ncc(Cl)cc1C(F)(F)F	22.6	9.0	-3.6%	0.0%	0.9	37.1%
Cc1ccc(C(=O)NC(C#N)=C(Cl)Cl)cc1	-98.6*	40.4	6.31µM*	-24.7%	19.6	-8.0%
O=C(c1cccc(C(F)(F)F)c1)C1CCCN(Cc2cccn2-c2ncccn2)C1 (stereo unspecified)	u	-17.0	u	316.4%	0.3	u
c1ccc(N2CCN(c3ccccc3)C2c2ccncc2)cc1	-12.8	22.1	-9.4%	x	34.8	13.1µM*
COc1ccc(S(=O)(=O)N2CCCCCC2)cc1C(=O)OCc1cccc(OC)c1OC	-12.0	x	u	-4.5%	x	u
CC(C)C(=O)Nc1cc(C(F)(F)F)ccc1N1CCOCC1	2.3	-7.3	u	80.1%	-2.1	u
Clc1ccc2sc(C3CCNCC3)nc2c1	138.1	56.2*	u	153.8%	35.8*	63.6%
O=C(Nc1cc(S(=O)(=O)N2CCOCC2)ccc1N1CCOCC1)c1cnccn1	54.8	-9.2	27.9%	0.0%	-3.5	-16.0%
COc1ccccc1N(CC1CO1)S(=O)(=O)c1ccccc1 (stereo unspecified)	20.1	9.0	14.8%	u	-4.8	8.1%
CC(=O)c1cc(NC(=O)c2ccc(C)cc2)c(=O)oc1C	3.1	71.7*	9.8%	111.6%	28.0	105.2%
COc1ccc(CCNC(=O)C(CC(C)C)N2Cc3ccccc3C2=O)c(OC)c1OC (stereo unspecified)	-25.0	x	x	x	x	x
CCOC(=O)c1cnn(-c2c(Cc3ccccc3)c(C)nc3c(-c4ccccc4)c(C)nn23)c1N	-11.9	16.8	u	x	0.2	11.7µM*
COC(=O)c1ccc(-c2nc(-c3ccc(Br)o3)no2)cc1	7.5	29.9	13.9%	-14.5%	20.6*	x
